About 83,000 compounds went through this panel and 20% of them were active in at least one assay; those are over-represented in the sample as a whole.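 48-hour exposure, single concentration, 96-well plates; percent growth endpoint where 0 means no net growth. Active: below 10.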 A number with no mark means an inactive call. The source made the active and inactive calls.
What was measured:
Assay in all cases: NCI-60 one-dose screen, 48 h (100 = growth as untreated, 0 = no growth, -100 = all killed)
Details in all cases: 10 µM unless noted
NCI-H23 lung = system: NCI-H23 lung
NCI-H226 lung = system: NCI-H226 lung
NCI-H322M lung = system: NCI-H322M lung
HOP-62 NSCLC = system: HOP-62 NSCLC
NCI-H460 lung = system: NCI-H460 lung
HOP-92 NSCLC = system: HOP-92 NSCLC
NCI-H522 lung = system: NCI-H522 lung
A549/ATCC NSCLC = system: A549/ATCC NSCLC
786-0 renal = system: 786-0 renal
COLO 205 colon = system: COLO 205 colon
DU-145 prostate = system: DU-145 prostate
K-562 leukemia = system: K-562 leukemia
MALME-3M melanoma = system: MALME-3M melanoma
MDA-MB-231 breast = system: MDA-MB-231 breast
RXF 393 renal = system: RXF 393 renal
SF-268 CNS = system: SF-268 CNS
SF-295 CNS = system: SF-295 CNS
SF-539 CNS = system: SF-539 CNS
UACC-257 melanoma = system: UACC-257 melanoma
M14 melanoma = system: M14 melanoma

Compound	growth (NCI-H23 lung)	growth (NCI-H226 lung)	growth (NCI-H322M lung)	growth (HOP-62 NSCLC)	growth (NCI-H460 lung)	growth (HOP-92 NSCLC)	growth (NCI-H522 lung)	growth (A549/ATCC NSCLC)	growth (786-0 renal)	growth (COLO 205 colon)	growth (DU-145 prostate)	growth (K-562 leukemia)	growth (MALME-3M melanoma)	growth (MDA-MB-231 breast)	growth (RXF 393 renal)	growth (SF-268 CNS)	growth (SF-295 CNS)	growth (SF-539 CNS)	growth (UACC-257 melanoma)	growth (M14 melanoma)
COc1ccc2[nH]c(=O)c(CSc3ccccc3Nc3nccc(-c4ccc5c(c4)OCO5)n3)cc2c1	94.9%	76.1%	92.5%	94.1%	83.5%	90.3%	66.1%	76.3%	90.1%	101%	78.4%	52.7%	99.4%	93.7%	79.7%	73.4%	104%	95%	96.6%	91.5%
Cc1ccc(C(=O)Nc2ccc(-n3ccnc3)c(C(F)(F)F)c2)cc1C#Cc1cnc2cccnn12	13.3%	-52.4% (active)	44.5%	-20.3% (active)	18.8%	-14.1% (active)	-20% (active)	28.8%	14%	22.5%	40.7%	4.76% (active)	-14% (active)	-15.5% (active)	-20% (active)	45.4%	21.8%	-40.9% (active)	8.92% (active)	1.02% (active)
C#CCN(C)CCCOc1ccc(N(C)C(=O)c2cc(C(C)C)c(O)cc2O)cc1Cl	12.3%	13.7%	34.8%	34.6%	-13.3% (active)	-23.9% (active)	12.6%	15.9%	33.5%	7.34% (active)	24.3%	3.57% (active)	-27.8% (active)	-15.8% (active)	22.3%	41.4%	6.57% (active)	17.3%	9.35% (active)	0.868% (active)
Nc1nn2c(-c3cc4cc(Br)ccc4oc3=O)ccnc2c1N=Nc1ccc(S(N)(=O)=O)cc1	50.6%	77.6%	78.3%	41.8%	52%	83.2%	93.3%	107%	86.1%	96.5%	99.7%	53.9%	70.5%	-8.56% (active)	87.1%	78.5%	62.2%	55.1%	101%	62.2%
COc1ccc(-c2nc3ccc(-c4nnc(SCC(=O)Nc5ccc(/C(C)=N\O)cc5)o4)cc3[nH]2)cc1	42.6%	77.5%	46.5%	77%	59.1%	104%	40.1%	74.2%	-62.1% (active)	107%	71.7%	32.4%	-20.5% (active)	56%	-45.2% (active)	49.4%	97.7%	-53.4% (active)	50.4%	28.5%
COc1ccc(-c2cc(C(=O)Oc3ccc(C=O)cc3OC)nn2-c2ccc(S(C)(=O)=O)cc2)cc1	96%	104%	106%	104%	105%	110%	68.3%	105%	113%	133%	110%	96.1%	105%	94.3%	122%	103%	110%	106%	115%	117%
COc1ccccc1Nc1nnc(-c2c[nH]c3ccccc23)o1	12.6%	47.1%	43.5%	26.3%	10.8%	16.1%	-31.5% (active)	21.9%	9.22% (active)	-38.8% (active)	12.6%	7.09% (active)	44.1%	3.73% (active)	-48.2% (active)	47.7%	-28.8% (active)	-40.3% (active)	44.7%	20.5%
NS(=O)(=O)c1cccc(Nc2nc(SCC(=O)c3ccc(F)cc3)nc3ccccc23)c1	5.36% (active)	15.3%	22.9%	5.89% (active)	12.5%	29%	-0.334% (active)	28.1%	26.1%	26.4%	9.74% (active)	8.34% (active)	10.6%	7.12% (active)	38.9%	8.21% (active)	-5.65% (active)	8.17% (active)	14.4%	23.3%
O=C1NC(=NC23CC4CC(CC(C4)C2)C3)N/C1=C\c1ccc2ncccc2c1	-15.2% (active)	-38.5% (active)	22.6%	-64.4% (active)	-68.8% (active)	-11.7% (active)	-37% (active)	-46.3% (active)	-51% (active)	19.5%	3.46% (active)	11%	2.17% (active)	-14% (active)	-4.92% (active)	35.2%	-29.6% (active)	2.08% (active)	50.6%	45.9%
O=C(N/N=C/c1occc1Br)c1[nH]c2ccc(Br)cc2c1-c1ccccc1	-100% (active)	-82.5% (active)	-81.2% (active)	-69.1% (active)	-86.2% (active)	-74.1% (active)	-86.9% (active)	-41.7% (active)	-76.6% (active)	-73.5% (active)	-78.4% (active)	6.6% (active)	-94.9% (active)	-83.1% (active)	-88.2% (active)	-65.9% (active)	-91.2% (active)	-100% (active)	-68.2% (active)	-84.5% (active)
CCCSc1nnc(-c2c(C)nc3sccn23)o1	90.5%	66.6%	73.9%	112%	97.9%	73.8%	98.7%	98.2%	92.8%	118%	96.7%	88.4%	104%	74.6%	82.9%	89.1%	87.1%	90.9%	93.6%	99.6%
O=c1ccc(Cn2c(C(F)(F)F)cc3c(Cl)ncnc32)c[nH]1	17.7%	116%	67.2%	94.7%	32.5%	78.6%	-77.1% (active)	105%	102%	62.6%	86.3%	3.37% (active)	91.4%	52.6%	86.5%	-22.9% (active)	97.6%	87.4%	24%	-51.5% (active)
CC1=C(C(=O)OCc2ccccc2)C(c2ccc(N(C)C)cc2)n2c(nc3ccccc32)N1 (stereo not given)	90.8%	70.1%	101%	83.6%	99.8%	73.5%	8.11% (active)	94.9%	90.6%	110%	99.6%	58%	75.9%	91.6%	74.6%	81.7%	57.3%	86.4%	85.7%	80.4%
Cc1ccc(C2CC(c3ccc(NC(=S)Nc4ccccc4)cc3)=NN2c2ccc(S(N)(=O)=O)cc2)cc1 (stereo not given)	23.6%	-7.72% (active)	45.6%	34.6%	-11.1% (active)	7.59% (active)	15.8%	15.1%	18.6%	-3.89% (active)	19.7%	22.7%	-0.146% (active)	15.2%	-16.1% (active)	15.6%	8.39% (active)	10.3%	36.6%	19%

Source: PubChem BioAssay (NCI)
